Screening results (PubChem)
LmPK inhibitor: LmPK (Leishmania mexicana) enzyme inhibition; Q27686; purified LmPK, Kinase-Glo ATP luminescence, 1 h; Potency, µM (series often up to 57.5 µM), for the others: top-dose activity change, negative = inhibition, usual class: inhibitors; 0.37% of 290,000 active; AID 1721; also: potency is read from the fitted curve at half-maximal effect; % is scaled to controls: 0 for no effect and ±100 for the full control effect
Target sequence (Q27686 whole entry, looked up): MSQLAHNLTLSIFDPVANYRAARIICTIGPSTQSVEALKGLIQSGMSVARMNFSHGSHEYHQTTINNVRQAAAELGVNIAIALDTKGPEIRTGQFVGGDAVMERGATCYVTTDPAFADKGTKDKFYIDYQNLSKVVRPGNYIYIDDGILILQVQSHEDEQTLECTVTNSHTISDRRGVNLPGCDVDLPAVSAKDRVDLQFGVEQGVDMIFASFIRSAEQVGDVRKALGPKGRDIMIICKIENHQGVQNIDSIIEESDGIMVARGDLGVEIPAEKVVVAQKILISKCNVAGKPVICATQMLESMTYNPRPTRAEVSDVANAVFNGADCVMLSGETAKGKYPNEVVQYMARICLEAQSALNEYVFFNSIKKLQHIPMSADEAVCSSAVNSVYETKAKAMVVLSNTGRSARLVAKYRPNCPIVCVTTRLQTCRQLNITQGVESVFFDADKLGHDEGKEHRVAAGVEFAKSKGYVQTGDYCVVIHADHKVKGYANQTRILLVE
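0.1 nM LmPK, 0.5 mM PEP, 0.1 mM ADP; 50 mM imidazole pH 7.2, 7 mM MgCl2, 50 mM KCl; 1 h RT. Kinase-Glo luminescence readout, normalized to no-enzyme (full inhibition) and uninhibited wells.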
Pf growth 96h: P. falciparum growth inhibition at 96 hour, primary screen for plastid delayed-death inhibitors; P. falciparum luciferase reporter growth, 96 h; Potency, µM (series often up to 28.7 µM), for inactives: top-dose activity change, negative = inhibition, hits mostly inhibitors; 6.9% of 320,000 active; AID 504834; also: potency is read from the fitted curve at half-maximal effect; % is scaled to controls: 0 for no effect and ±100 for the full control effect
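P. falciparum expressing integrated firefly luciferase grown in erythrocytes (2% hematocrit, 0.05% parasitemia final) with compounds for 96 hours at 37 C, 5% CO2. Growth inhibition read as loss of luminescence after adding luciferase detection reagent.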
Pf growth 48h: P. falciparum growth inhibition at 48 hours (one generation) | Potency, µM (top dose mostly 28.7 µM), without a hit: at the highest dose activity change, negative = inhibition, usual class: inhibitors | P. falciparum luciferase growth in erythrocytes, 48 h | 5.9% of 310,000 active; also: potency is read from the fitted curve at half-maximal effect; % is scaled to controls: 0 for no effect and ±100 for the full control effect
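Cell-based growth assay: transgenic P. falciparum expressing firefly luciferase, cultured in red cells within RPMI 1640 containing 0.5% w/v Albumax, 24 mM bicarbonate and gentamycin. A drop in luciferase activity indicates inhibition.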
CHX counter: affects cycloheximide protein synthesis inhibition readout, counter-screen; 12% of 300,000 active; cell reporter, cycloheximide protein synthesis inhibition counterscreen; max response, %; in the data active = max response mostly above about 13%, no sharp cut-off; inactive = mostly below about 14%; also: read at 38.3 µM for the half of the compounds with a filed dose; 0% is about no effect
Shiga inhibitor: Shiga toxin inhibition; Vero cells, Shiga toxin protein synthesis inhibition reporter; inhibition, % at 38.7 µM; 9.2% of 290,000 active; in the data active = inhibition mostly above about 28%, no sharp cut-off; inactive = mostly below about 43%; also: 0% is about no effect
Active calls of the source: *; i = inactive; ? = inconclusive; / = not tested or not shown; + = active, no number; [ ] = remark or other dose. Shown are actives, neighbours in structure and some others; about 22% of the full set was active somewhere. Unless noted, calls follow the shape of the dose curve; as a rule, active = well fitted inhibition curve with a large enough effect; inconclusive = small, poorly fitted or top-dose-only effect, or another doubt; inactive = no such curve, though single readings can be large or run the other way.

SMILES	LmPK inhibitor	Pf growth 96h	Pf growth 48h	CHX counter	Shiga inhibitor
CCCN(CC(=O)Nc1ccccc1C)C(=O)CCCNC(=O)c1ccc(Cl)cc1	/	77%	-1%	/	/
CC1CCN(c2c(NCc3ccc(C(=O)N(C)C4CCCCC4)cc3)c(=O)c2=O)CC1	0%	-19%	8.3µM*	-1	14
CCOC(=O)C1CCN(C(=O)CSc2nc3ncccc3[nH]2)CC1	0%	?	5%	16	-5
COc1ccc(OC)c(N)c1	-1%	17µM*	9.3µM*	-7	-14
CN(C)Cc1c[nH]c2ccccc12	/	9.3µM*	?	/	/
CN(C)C(=O)c1ccc(NC(=O)c2ccccc2Sc2ccccc2C#N)cc1	3%	26%	45%	-2	1
N#C/C(C(=O)NCCc1ccccc1)=C1/N=C(NC(=O)c2cccs2)c2ccccc21	3%	-34%	6%	9	9
CNS(=O)(=O)c1cccc(C(=O)OCC(=O)c2cc(C)n(CC3CCCO3)c2C)c1 (centres undefined)	/	383%	295%	/	/
On1onc2c3cc(-c4ccccc4)nc3ccc21	-4%	/	?	69*	128*
Cc1nn(-c2nnc(NC3CCCCC3)nn2)c(C)c1Br	-8%	?	?	47*	+
O=C(NN1C(=O)c2ccccc2C1=O)C1C2CCCCC21 (centres undefined)	6%	-27%	35%	11*	8
COc1ccc(/C=N/Nc2cc(OC)ncn2)cc1	?	-6%	212%	25*	97*
CCN(CC)CCN(C(=O)c1ccc2c(c1)CCCC2)c1nc2ccc(OC)cc2s1	2%	?	?	0	61
O=C(OCC(=O)N1CCCCC1)c1c[nH]c2ccccc12	/	244%	129%	/	/
Cc1ccc(-n2c(C)cc(C)c(C#N)c2=O)cc1C	4%	-23%	12%	-1	10
c1ccc(COc2ccc(CNn3cnnc3)cc2)cc1	-9%	13%	51%	26*	65*
CC1Sc2ccc(C(=O)Nc3ncccc3O)cc2NC1=O (centres undefined)	/	145%	147%	/	/
COc1ccc(C2N=C(c3ccccc3)NC(c3ccccc3)=N2)cc1	6%	35%	-19%	-3	-1
COc1ccc(NC(=O)CN2CCN(CC(=O)Nc3ccc4c(c3)OCO4)CC2)cc1	3%	?	?	-3	13
CC(=O)N[C@@H](CCC(=O)O)C(=O)O	/	-19%	3%	/	/
COc1ccc2c(c1)C(c1ccc(C)cc1)CC(=O)O2 (centres undefined)	/	/	/	10	i
COC(=O)C1=C(c2ccc(-c3ccccc3)c(F)c2)C[C@@H]2CC[C@H]1N2C(=O)N1CCc2cc(OC)c(OC)cc2C1	/	?	5.9µM*	/	/
COC(=O)C1=C(c2cccc(OCc3ccccc3)c2)C[C@@H]2CC[C@H]1N2C(=O)NCc1ccccc1	/	?	13µM*	/	/
CCOC(=O)C(CC(=O)c1ccccc1)CC(=O)c1ccccc1	1%	75%	75%	39*	113*
O=C1NNC(=O)C1c1ccccc1	1%	11%	-10%[0.00184 µM]	6	37
SMILES	LmPK inhibitor	Pf growth 96h	Pf growth 48h	CHX counter	Shiga inhibitor
CCN(CC)CCN(Cc1cc2cc3c(cc2[nH]c1=O)OCO3)C(=S)NCCCOC	-3%	13µM*	-6%	1	-5
COCCNC(=O)c1c(N)n(CCCn2ccnc2)c2nc3ccccc3nc12	10%	?	7.4µM*	-2	10
CC(C)(C)c1csc(NC(=O)CCc2ccccc2)n1	-2%	?	-21%	25*	/
CC(C)(C)n1cnnc1Sc1ncccc1[N+](=O)[O-]	-1%	3%	1%	-1	-9
Cc1ccc(S(=O)(=O)NCC(C)n2cncn2)cc1 (centres undefined)	-3%	-23%	10%	-4	-3
CCCS(=O)(=O)c1c(S(=O)(=O)CCC)c2ccc(C(N)=O)cn2c1C(=O)c1ccccc1	-7%	6%	-29%	-1	2
COc1ccc(-c2csc(-n3ncc(-c4ccccn4)c3N)n2)cc1	-2%	?	?	12	14
COc1ccc(S(=O)(=O)N2CCN(C/C=C/c3ccccc3)CC2)cc1F	-2%	40%	0%	-1	-4
O=C(Nc1ccccc1N1CCCC1)c1ccc([N+](=O)[O-])o1	-3%	4.1µM*	9.3µM*	36*	41*
CCCCC12CN3CCN(CC(C3)/C1=N\NC(=O)c1ccccc1N)C2	-4%	9%	25%	46*	83*
COc1ccc(CCNc2ccc(N3C(=O)CC(C)C3=O)cc2[N+](=O)[O-])cc1OC (centres undefined)	8%	?	?	3	14
COc1cc([N+](=O)[O-])ccc1NC(=O)CSc1n[nH]c(C(C)C)n1	2%	?	?	-2	-13
CSc1ccc(CNC(C)C(O)c2ccccc2)cc1 (centres undefined)	3%	-2%	1.9µM*	13	-1
COC(=O)c1ccc(/C=N/NC(=O)C(=O)NCc2ccccc2)cc1	5%	19%	40%	8	9
Cc1ccc(-n2nnnc2CCl)cc1	-2%	-1%	-15%	-2	-10
O=C(Nc1ccccc1N1CCN(C(=O)c2ccccc2)CC1)c1ccc([N+](=O)[O-])o1	7%	9%	?	3	26
Cc1ccc2nc(N3C(=O)CNC3=S)sc2c1	?	-90%	?	47*	56*
C(#CCN1CCOCC1)COCCOC(c1ccccc1)c1ccccc1	3%	/	?	1	24
O=C(/C=C/c1ccccc1)N(Cc1cccc(Cl)c1)C1CCS(=O)(=O)C1 (centres undefined)	5%	4.1µM*	6.6µM*	-1	-13
CCCS(=O)(=O)c1c(S(=O)(=O)CCC)c2c(C(N)=O)cccn2c1C(=O)c1ccc(F)cc1	8%	14%	8%	0	-4
O=c1oc2ccc3ccccc3c2cc1-c1nnc(-c2cccs2)o1	0%	26%	19%	25*	-4
CCN1C(=O)[C@H]2[C@@H](c3ccc(-c4ccccc4)cc3)N3CCC[C@@]3(C(=O)OC)[C@H]2C1=O	/	13µM*	4.7µM*	/	/
Cc1nonc1C(=O)N/N=C/c1ccc(O)c(O)c1	13µM*	9%	11%	42*	99*
c1ccc(-c2cn3c(n2)SCC3)cc1	4%	44%	51%	29*	50*
OC(c1cc(-c2ccc(Cl)cc2)nc2ccccc12)C1CCCCN1 (centres undefined)	2%	0.052µM*	0.037µM*	1	-6
S=C(NCCC1=CCCCC1)NCc1ccco1	1%	28%	18%	23*	47*
Cc1csc2c(NCCCN3CCOCC3)ncnc12	-8%	13%	40%	-2	-9
O=c1cc(-c2ccccc2)nc2cc(-c3ccco3)[nH]n12	-1%	?	6%	18*	44
